Source: PubChem BioAssay (NCATS)
Inconclusive results are not listed. Where a call stands in place of a potency, no number is given. Calls of active or inactive are those of the source. Calls follow the shape of the dose curve; as a rule, active = well fitted cell-killing curve with a large enough effect; inconclusive = small, poorly fitted or top-dose-only effect, or effect the other way; inactive = no such curve, though single readings can be large or run the other way.

Test: Quantitative High-Throughput drug screen in 47 multiple myeloma cell lines against the NCATS MIPE library collection: RPMI8226_ATCC cell viability assay (AID 1919871); also: nearly all actives have a fitted effect of over 30% in size
Details: RPMI8226 myeloma viability, CellTiter-Glo ATP luminescence, 48 h; series mostly up to 45.8 µM
Outline: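 MIPE 4.0 approved/investigational drugs; 500 cells/well; 48 h 37 °C humidified 5% CO2; CTG luminescence readout; DMSO = 100%, media = 0% viability.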
Potency is read from the fitted curve at half-maximal effect.

| Structure (SMILES) | Potency |
| --- | --- |
| CC(N[C@H]1C[C@H]1c1ccccc1)c1ccc2c(c1)OCCO2 (some centres undefined) | inactive |
| CC(=Cc1csc(C)n1)[C@@H]1C[C@H]2O[C@]2(C)CCC[C@H](C)[C@@H](O)[C@@H](C)C(=O)C(C)(C)[C@@H](O)CC(=O)O1 | inactive |
| O=c1cccc2n1CC1CNC[C@H]2C1 | inactive |
| Cc1c(N)nc([C@H](CC(N)=O)NC[C@@H](N)C(N)=O)nc1C(=O)N[C@H](C(=O)N[C@@H](C)[C@H](O)[C@@H](C)C(=O)N[C@@H](C(=O)NCCc1nc(-c2nc(C(=O)NCCC[S+](C)C)cs2)cs1)[C@@H](C)O)C(O[C@H]1O[C@H](CO)[C@H](O)[C@@H](O)[C@@H]1O[C@H]1O[C@H](CO)[C@@H](O)[C@H](OC(N)=O)[C@H]1O)c1cnc[nH]1 (some centres undefined) | inactive |
| NC1CC1c1ccccc1 (centres undefined) | inactive |
| CC(C)(O)C(=O)Nc1ccc([N+](=O)[O-])c(C(F)(F)F)c1 | inactive |
| CCOC(=O)c1cncn1[C@H](C)c1ccccc1 | inactive |
| CC(O)=C(C#N)C(=O)Nc1cc(Br)ccc1Br | 11.8 µM (active) |
| CCOP(=O)(OCC)C(C)NC(=O)N(CCCl)N=O (centres undefined) | inactive |
| c1ccc(CCCN2CCN(CCOC(c3ccccc3)c3ccccc3)CC2)cc1 | 20.9 µM (active) |
| CN(C)NC(=O)CCC(=O)O | inactive |
| CCOC(=O)c1c(C(C#N)=CN)c2ccc(Cl)c(Cl)c2n1C | inactive |
| COc1cc([C@@H]2c3cc4c(cc3[C@@H](O)C3COC(=O)C32)OCO4)cc(OC)c1O (some centres undefined) | 0.118 µM (active) |
| CCCN1CCO[C@@H]2c3cc(O)ccc3OC[C@@H]21 | inactive |
